In PubChem BioAssay AID686978 (National Center for Advancing Translational Sciences (NCATS), 2013):
Out of some 420,000 compounds screened, about 64,000 (15%) were called active. About 27% were inconclusive and are not listed. Calls come from the whole dose curve; as a rule, active = well fitted inhibition curve with a large enough effect; inconclusive = small, poorly fitted or top-dose-only effect; inactive = flat fitted curve, though single readings scatter. These entries were drawn from the full list.

Assay: qHTS for Inhibitors of human tyrosyl-DNA phosphodiesterase 1 (TDP1): qHTS in cells in absence of CPT; note: nearly all actives have a fitted effect of over 55% in size
Conditions: DT40 Tdp1-/- hTDP1 cells, no CPT, ATP luminescence, 48 h; activity change, negative = growth inhibition: at 46.2 µM (top of the series)
Procedure, shortened: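 Stably hTDP1-transfected Tdp1-null chicken DT40 cells were treated with library compounds minus camptothecin and grown for at least 48 hr at 37 °C, after which cellular ATP was quantified by luminescence.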
% is set by controls: 0 for no effect and ±100 for the full control effect; potency is the fitted concentration of half-maximal effect.

| Structure (SMILES) | activity change, negative = growth inhibition | Potency |
| --- | --- | --- |
| COCCN(C(=O)C(C)N1C(=O)c2ccccc2C1=O)c1c(N)n(CC(C)C)c(=O)[nH]c1=O (stereo not drawn) | 2.24% (inactive) |  |
| CCCCN1CC(COCc2ccccc2)OCCS1(=O)=O (stereo not drawn) | -27.9% (inactive) |  |
| CC(C)(C)NC(=O)COC(=O)c1cc(Cl)ccc1[N+](=O)[O-] | -16.1% (inactive) |  |
| Cc1ccc(C(=O)OCC(=O)NCc2ccc3c(c2)OCO3)s1 | -5.24% (inactive) |  |
| COc1cc(OC)cc(C(=O)N[C@H](C(=O)OCC(=O)NC(C)c2ccccc2)C(C)C)c1 (stereo partly drawn) | -21.4% (inactive) |  |
| CSc1ccccc1NC(=O)COC(=O)CCCOc1ccc(C)cc1 | -4.28% (inactive) |  |
| Cc1nnc(SCC(=O)NCc2ccccc2Cl)c2nn(-c3ccccc3)c(C)c12 |  | 23.1 µM (active) |
| O=C(COC(=O)c1ccccc1SCC(=O)N1CCCC1)Nc1ccccc1OC(F)F | -28.3% (inactive) |  |
| NC(=O)C1CC=CCC1C(=O)OCC(Cl)=C(Cl)Cl (stereo not drawn) | 4.67% (inactive) |  |
| CCOC(=O)c1oc2ccc(S(=O)(=O)n3nc(-c4ccccc4OC)cc3N)cc2c1C |  | 5.17 µM (active) |
| COc1ccc(C(=O)NC(=O)CSc2nnc(-c3ccco3)n2-c2ccccc2)cc1 | -8.95% (inactive) |  |
| O=C(NCCOCc1ccc(Cl)cc1)c1ncn[nH]1 | -12.1% (inactive) |  |
| O=C(NCc1ccc2c(c1)OCO2)c1ccc(Cl)s1 | -26.7% (inactive) |  |
| COc1cc(C(=O)N2CCN(C(=O)COc3cccc(C)c3)CC2)cc(OC)c1OC | -12.4% (inactive) |  |
| C=CCn1c(SCc2cc(C(=O)OC)c(C)o2)nnc1-c1ccncc1 | -5.22% (inactive) |  |
| CC12C(=O)N(n3cnnc3)C(=O)C1C1C=CC2C1 (stereo not drawn) | 1.03% (inactive) |  |
| COCCn1c(C)cc(C(=O)CN2c3cccc4cccc(c34)S2(=O)=O)c1C | -1.18% (inactive) |  |

| Structure (SMILES) | activity change, negative = growth inhibition | Potency |
| --- | --- | --- |
| Nc1nc2ncccn2c1-c1ccccc1 | 0.245% (inactive) |  |
| COC(=O)C(C)n1cnc2c(nnn2-c2cccc(Cl)c2)c1=O (stereo not drawn) | -2.72% (inactive) |  |
| COc1cc2nc(C#Cc3nc4cc(OC)c(OC)cc4[nH]3)[nH]c2cc1OC | -2.38% (inactive) |  |
| CCOc1c(OC)cccc1C(=O)NCC1(c2ccccc2)CCCC1 |  | 6.51 µM (active) |
| O=C(COC(=O)/C=C/c1ccc(Br)o1)Nc1cccc(S(=O)(=O)N2CCOCC2)c1 | 9.84% (inactive) |  |
| CC(=O)NC(CC(=O)O)c1ccc(F)cc1 (stereo not drawn) | -8.86% (inactive) |  |
| C[C@H](NC(=O)c1nc[nH]c1C(=O)NCC(=O)OC(C)(C)C)c1ccccc1 | -8.32% (inactive) |  |
| Cc1ccc(-c2csc(C(C#N)=C(O)CN3CCN(C(=O)c4ccco4)CC3)n2)cc1 | -14% (inactive) |  |
| Cc1cccn2c(=O)c(/C=C(\C#N)S(=O)(=O)c3ccc(Cl)cc3)c(N3CCC(C(N)=O)CC3)nc12 | -20.6% (inactive) |  |
| COC(=O)C[C@@H]1C=C[C@@H](NS(=O)(=O)c2cccc(OC)c2)[C@@H](CO)O1 | -2.53% (inactive) |  |
| COc1ccc(-c2nc3cc(C)ccn3c2NC2CCCCC2)cc1SC1CCCCC1 |  | 20.9 µM (active) |
| O=C(CSC1=Nc2ccccc2C2=NC(CC(=O)NCc3ccco3)C(=O)N12)NCc1ccco1 (stereo not drawn) | 1.91% (inactive) |  |
| CC1(C)CC(N2CCN(C(c3ccccc3)c3ccccc3)CC2)=CC(=[N+]2CCCCC2)C1 |  | 0.164 µM (active) |
| C=CC[C@H](CC(=O)NCCO)C(=O)N[C@@H](COC(=O)[C@@H](CC=C)Cc1ccc(F)cc1)Cc1c[nH]c2ccccc12 |  | 23.1 µM (active) |
| CC1(C)Cc2ccccc2-c2c[nH]c(=O)n21 | -10.5% (inactive) |  |
| Cc1occc1C(=O)Nc1cccc(Cn2cccn2)c1 | -25.6% (inactive) |  |
